# Compound activity (PubChem)
# PI5P4K alpha inh: blocks human PI5P4K alpha kinase activity | P48426 | PI5P4Kalpha enzyme, ADP-Glo luminescence, 60 min; stronger effect = lower value | max response, % | hit rate 1.2% among 330,000; active = max response of -50% or lower; inconclusive = between -30% and -50%; inactive = -30% or higher; also: value at the top dose of about 77 µM
#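 Reactions run in 0.038 M HEPES pH 7.4, 0.28 mM EGTA, 0.1% CHAPS and 5% DMSO, with PI5P4Kalpha, substrate, compound and 5 microM ATP final, one hour at room temperature. Readout is ADP-Glo luminescence.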
# PI4K2A inh: blocks human PI4K2A kinase activity. Q9BTU6. purified PI4K2A, ADP-Glo luminescence, 1 h; stronger effect = lower value. activity change, negative = inhibition, % at 76.9 µM. hit rate 0.13% among 420,000. AID 1346378; in the data active = activity change below about -50%; inconclusive = mostly about -30% to -49%;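 also: -100% = wells without enzyme as full effect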
#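 ADP-Glo luminescence measured ADP generated by PI4K2A enzyme (4 ug/mL before mixing) with 1.2 mM PI substrate (pre-mix) and 300 microM ATP (pre-mix). Tris pH7.5 buffer with MgCl2, Triton X-100; 1 h reaction at ambient temperature.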
# Pin1 inhibitor: inhibitors of human Pin1. Pin1 FP peptide displacement, HiFluor488, 10 min. hit rate 0.009% among 390,000. AID 504891. Potency, µM (highest dose often 115 µM), without a hit: at the highest dose activity, negative = inhibition, actives largely listed as inhibitors; active = well fitted inhibition curve with a large enough effect in the polarisation, with a control signal flat, not every such curve was filed as active; inconclusive = small, poorly fitted or top-dose-only effect, or effect the other way, or a change in a side signal; inactive = no such curve, though single readings can be large or run the other way; the % refers to the polarisation; also: potency is read from the fitted curve at half-maximal effect
# Target sequence (Q13526 whole entry, looked up): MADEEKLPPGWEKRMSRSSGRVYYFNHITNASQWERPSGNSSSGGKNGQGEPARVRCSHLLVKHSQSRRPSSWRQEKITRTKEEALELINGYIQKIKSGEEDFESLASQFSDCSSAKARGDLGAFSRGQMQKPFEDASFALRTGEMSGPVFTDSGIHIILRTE
# PGK inhibitor: inhibitors of T. brucei phosphoglycerate kinase. P07378. PGK/GAPDH coupled, Kinase-Glo luminescence, 60 min. Potency, µM (titrated, usually from 57.5 µM), for inactives: at the top dose activity change, negative = inhibition, hits mostly inhibitors. hit rate 0.043% among 380,000; also: potency is read from the fitted curve at half-maximal effect; nearly all actives have a fitted effect of over 60% in size
#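 Luminescent ATP detection (Kinase-Glo Plus) follows a 60-minute room-temperature incubation, with wells lacking PGK as controls. Buffer: 100 mM TEA (pH 7.6), 5 mM MgCl2, 0.01% Tween-20. Coupling enzyme GAPDH (100 nM final) supplies unstable 1,3-BPG in-well.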
# Tb PFK inh: blocks T. brucei phosphofructokinase; Potency, µM (doses to about 57.5 µM), for the others: at the top dose activity, negative = inhibition, hits mostly inhibitors; hit rate 0.17% among 330,000; O15648; T. brucei PFK, ADP-Glo luminescence;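 also: potency is read from the fitted curve at half-maximal effect; 0% = uninhibited 1x PFK enzyme wells and -100% = no-enzyme wells; nearly all actives have a fitted effect of over 60% in size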
# Target sequence (O15648 whole entry, looked up): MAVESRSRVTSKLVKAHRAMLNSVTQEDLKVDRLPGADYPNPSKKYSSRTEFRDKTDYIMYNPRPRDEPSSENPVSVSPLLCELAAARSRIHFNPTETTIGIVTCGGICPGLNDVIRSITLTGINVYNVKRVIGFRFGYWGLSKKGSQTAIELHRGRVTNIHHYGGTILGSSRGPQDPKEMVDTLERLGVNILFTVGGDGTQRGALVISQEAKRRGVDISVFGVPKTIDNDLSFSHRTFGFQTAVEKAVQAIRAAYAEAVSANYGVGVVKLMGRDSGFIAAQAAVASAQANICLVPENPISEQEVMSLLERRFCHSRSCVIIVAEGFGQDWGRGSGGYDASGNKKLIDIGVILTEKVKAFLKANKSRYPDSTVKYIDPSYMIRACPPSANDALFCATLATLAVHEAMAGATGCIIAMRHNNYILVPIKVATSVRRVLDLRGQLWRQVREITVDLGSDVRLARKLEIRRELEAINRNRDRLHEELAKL
#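 Activity is normalized to no-enzyme wells (full inhibition) and 1.25 nM enzyme wells (no inhibition). Reaction: 0.5 mM F6P, 0.1 mM ATP, 45 min RT, ADP-Glo luminescence; concentration-response curves fitted and classed by quality.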
# The depositor's hits bear a star; i = inactive; ? = inconclusive; · = no result given. Shown is part of a subset that was picked to be rich in hits. Unless noted, calls follow the shape of the dose curve; as a rule, active = well fitted curve in the direction sought with a large enough effect; inconclusive = small, poorly fitted or top-dose-only effect, or another doubt; inactive = no such curve, though single readings can be large; an effect the other way counts as inactive or inconclusive. Unless noted, % is scaled to controls: 0 for no effect and ±100 for the full control effect.
SMILES,PI5P4K alpha inh,PI4K2A inh,Pin1 inhibitor,PGK inhibitor,Tb PFK inh
COc1ccc(NS(=O)(=O)c2cccc(C(=O)NN=Cc3cc(Br)c(O)c(Br)c3)c2)cc1,-50.1*,-2.0,?,-6.6%,0.3%
Cc1nc(-[n+]2nc(-c3ccncc3)nn2-c2ccccc2)sc1C,-20.3,-73.2*,·,·,·
Cc1cccc(NC2=Nc3ccccc3N3C2=Nc2c(c(C)nn2-c2ccccc2)C3c2ccc(O)c(O)c2)c1 (stereo unspecified),-92.3*,12.8,?,4.5%,1.1%
Cc1cc(/C=C2/C(=N)N3C(=NC2=O)SN=C3S(C)(=O)=O)c(C)n1-c1ccccc1F,-61.7*,-5.0,-12.5%,-6.2%,2.2%
Cc1c([N+](=O)[O-])cc(N2C(=O)C=CC2=O)cc1[N+](=O)[O-],-66.2*,-21.1,·,-8.0%,·
O=C(O)c1cccc(N2C(=O)C=CC2=O)c1,?,-11.2,·,-4.8%,·
O=C(Nc1cnn(Cc2ccc(F)cc2)c1)c1cc(-c2ccco2)on1,-1.9,8.7,-58.4%,-1.2%,-9.9%
COc1ccc(C(=O)OCC(=O)Nc2ncc([N+](=O)[O-])s2)cc1OC,-77.4*,-6.1,·,?,-23.6%
O=C1C(=O)N(CCN2CCOCC2)C(c2ccc(F)cc2)/C1=C(/O)c1ccc(S(=O)(=O)N2CCOCC2)cc1 (stereo unspecified),9.2,2.0,2.5%,i,10.7%
COc1cc2c(N3CCOCC3)cc(O)c(CC(=O)Nc3ccccc3)c2cc1OC,-5.8,-0.4,0.0%,-4.8%,3.6%
COc1cc(/C=C2\SC(=S)N(NC(=O)c3ccccc3O)C2=O)ccc1O,-61.9*,0.4,?,-1.6%,-0.2%
C=CCn1c(SCC(C)=O)nc2scc(-c3ccco3)c2c1=O,-55.3*,-24.2,-11.7%,-6.4%,?
CCOC(=O)C1=C(C)N(CCCCCC(=O)O)C(=O)NC1c1ccccc1Cl (stereo unspecified),0.3,2.5,-1.2%,-4.5%,-0.5%
COc1ccc(/C=C2\SC(=N)N(c3nccs3)C2=O)cc1OC,-22.7,-3.0,?,-2.6%,19.0%
N#Cc1c(SCc2c(Cl)cccc2Cl)nc(N)[nH]c1=S,-65.2*,-4.4,-17.8%,-2.8%,-0.2%
Cn1c(=S)[nH]c2[nH]c(=O)cnc2c1=O,-52.0*,6.8,-0.9%,3.1%,-4.4%
COc1ccccc1/C=N/NC(=O)CN(C1=NS(=O)(=O)c2ccccc21)c1ccccc1,1.9,-7.4,42.8%,1.9%,-0.8%
CCCCCCCc1c(C#N)c(N)[nH]c(=S)c1C#N,-56.1*,1.8,-0.1%,-13.3%,1.8%
CCC(=O)Nc1ccc(-c2ccc(N3CCN(C)CC3)nn2)cc1,-4.6,-9.2,3.2%,0.8%,-4.8%
Cc1cc(/C=C2/C(=N)N3C(c4ccccc4)=CSC3=NC2=O)c(C)n1-c1ccc(Cl)cc1,0.6,2.3,1.6%,5.3%,·
COc1cccc(C(=O)NCCS(=O)(=O)NCc2ccc3c(c2)OCO3)c1,-3.1,0.8,-5.2%,-1.6%,-10.6%
Cc1ccc(C2CC(=O)N3CN(Cc4ccco4)CSC3=C2C#N)cc1 (stereo unspecified),·,1.7,-17.6%,-2.1%,-3.0%
O=C1C2CC=C(Cl)CC2C(=O)N1CC1OCCc2ccccc21 (stereo unspecified),-9.8,4.1,-5.6%,-15.1%,-0.8%
CCOC(=O)c1sc2nccc(OC)c2c1N=CNOC,-0.3,-59.3*,1.1%,7.0%,-1.9%
Cc1ccccc1OCC(=O)NCC(=O)OCC(=O)c1ccc(-c2ccccc2)cc1,·,·,-1.6%,·,·
SMILES,PI5P4K alpha inh,PI4K2A inh,Pin1 inhibitor,PGK inhibitor,Tb PFK inh
CC1=NN(c2cccc(C(=O)O)c2)C(=O)/C1=C\C=C\c1ccco1,-79.7*,?,·,3.98µM*,21.3µM*
O=C(COC(=O)c1ccc(Br)o1)Nc1ncc([N+](=O)[O-])s1,-53.2*,-4.2,-6.4%,-15.2%,1.9%
Cn1cc(CNCCCn2ncc3ccccc32)c(-c2ccccc2F)n1,1.2,-1.8,0.6%,-6.6%,-1.3%
COC(=O)N/C(C)=C1/NC(=O)c2ccccc2C(c2ccccc2)N1 (stereo unspecified),-8.0,1.5,1.7%,-4.2%,3.8%
Cc1ccc(-c2csc3ncn(CC#N)c(=O)c23)cc1,?,1.5,28.8%,-4.1%,0.0%
CN(C)/C=C/C(=O)c1ccc2noc(-c3ccccc3)c2c1,-69.6*,-0.4,?,-2.4%,-0.8%
CCOC(=O)c1cc(C)[nH]c(=S)c1C#N,?,-8.8,-3.0%,6.7%,-7.4%
COc1cccc(NC(=O)CSc2nnc(-c3ccco3)c(-c3ccco3)n2)c1,-63.2*,-25.4,·,-16.5%,?
CC[C@]12c3[nH]c4cc(CCC(=O)N(C)C)ccc4c3CCN1C(=O)[C@@H](CC(=O)NCCC1=CCCCC1)C[C@@H]2C(=O)N1CCN(C(=O)c2ccco2)CC1,-29.1,-0.1,-2.2%,-8.8%,0.4%
NC(=O)c1ncn([C@@H]2O[C@H](CNCc3ccc(OCC(=O)Nc4ccccn4)cc3)[C@@H](O)[C@H]2O)n1,-2.0,6.9,1.9%,i,·
NN1C(=O)c2cccc3c(C(=O)O)ccc(c23)C1=O,-63.6*,-0.7,-0.7%,-1.5%,0.4%
COc1ccc(CNC(=O)CCC(=O)N2CC3CCCN3c3ccccc32)cc1 (stereo unspecified),·,-10.2,0.7%,-4.1%,·
C/C(N)=C(/C#N)C(=O)CN1C(=O)NC(Cc2c[nH]c3ccccc23)C1=O (stereo unspecified),-66.3*,-6.7,?,-10.4%,-13.0%
O=C1C=CC(=O)N1c1ccc(-c2nc3ccccc3o2)cc1,-59.9*,-2.7,·,0.2%,·
O=C(O)c1cc(Nc2cc(Cl)c3nonc3c2[N+](=O)[O-])ccc1O,?,-59.0*,?,·,-27.4%
Cc1cccc(-n2c(C)n[nH]c2=S)c1,·,-1.2,8.8%,-3.8%,-3.5%
O=C(Nc1cccc(O)c1)C(=O)Nc1ccccn1,?,-64.2*,4.1%,?,?
CC(=O)N1CCN(S(=O)(=O)c2cccc(C(=O)NCCc3ccc(Cl)cc3)c2)CC1,-1.5,4.9,3.8%,-2.1%,3.3%
Oc1c(Br)cc(Br)c(/C=N/n2c(-c3ccccc3)n[nH]c2=S)c1Br,-86.2*,-0.7,?,-21.6%,-19.5%
COC(=O)CC1C(=O)NCCN1C(=O)c1c(F)cccc1F (stereo unspecified),2.2,7.4,-9.7%,i,-4.7%
O=[N+]([O-])c1ccc(-c2nn(-c3ccccc3)cc2/C=N/n2c(-c3ccncc3)n[nH]c2=S)cc1,-21.5,-2.1,10.2%,-9.9%,0.3%
CCOC(=O)N1CCN(C(=O)Cn2nc(-c3ccc(Cl)cc3)ccc2=O)CC1,-7.9,1.3,0.1%,-0.8%,7.4%
COc1cc(/C=N/NC(=O)c2ccccc2)ccc1O,1.2,0.7,26.7%,2.6%,-2.9%
CN(C)c1cccc(-c2cc(N3CCC(C(N)=O)CC3)ncn2)c1,·,·,-1.7%,·,·
